High-throughput results as filed in PubChem.
ALOX12 inh: inhibitors of human 12S-lipoxygenase ALOX12; Potency, µM (series often up to 108 µM), for the others: at the highest dose activity change, negative = inhibition, actives largely listed as inhibitors; P18054; AID 1671190; hit rate 1.1% among 580,000; purified 12hLO, xylenol orange hydroperoxide absorbance; also: potency is read from the fitted curve at half-maximal effect
Target sequence (P18054 whole entry, looked up): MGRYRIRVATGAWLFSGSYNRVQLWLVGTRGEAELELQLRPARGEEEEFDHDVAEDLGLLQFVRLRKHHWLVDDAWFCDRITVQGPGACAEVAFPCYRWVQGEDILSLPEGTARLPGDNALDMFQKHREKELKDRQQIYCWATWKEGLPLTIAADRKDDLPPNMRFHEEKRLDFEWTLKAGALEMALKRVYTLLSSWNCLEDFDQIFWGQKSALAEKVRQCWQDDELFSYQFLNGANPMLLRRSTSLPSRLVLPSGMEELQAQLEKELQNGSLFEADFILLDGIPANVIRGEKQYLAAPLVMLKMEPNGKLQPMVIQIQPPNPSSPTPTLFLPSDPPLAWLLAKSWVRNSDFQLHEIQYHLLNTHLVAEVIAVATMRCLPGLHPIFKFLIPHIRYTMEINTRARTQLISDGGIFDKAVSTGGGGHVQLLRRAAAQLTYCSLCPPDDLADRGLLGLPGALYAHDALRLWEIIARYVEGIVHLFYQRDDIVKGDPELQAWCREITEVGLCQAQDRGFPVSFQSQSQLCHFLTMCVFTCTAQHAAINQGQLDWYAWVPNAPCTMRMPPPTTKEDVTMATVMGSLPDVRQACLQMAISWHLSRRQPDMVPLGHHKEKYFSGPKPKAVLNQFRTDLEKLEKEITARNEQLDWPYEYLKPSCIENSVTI
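Purified human 12hLO at 150 nM in 25 mM Hepes, 0.01% Triton X-100, pH 7.0, preincubated 15 min at room temperature with compound. Reaction started with 40 uM arachidonic acid, 30 min at room temperature. Hydroperoxide measured by Fe-xylenol orange, 573/405 nm absorbance ratio.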
TDP1 cell noCPT: qHTS for Inhibitors of human tyrosyl-DNA phosphodiesterase 1 (TDP1): qHTS in cells in absence of CPT; DT40 Tdp1-/- hTDP1 cells, no CPT, ATP luminescence, 48 h; Potency, µM (titrated, usually from 46.2 µM), for inactives: at the top dose activity change, negative = growth inhibition, actives largely listed as inhibitors; hit rate 15% among 420,000; also: potency is read from the fitted curve at half-maximal effect; nearly all actives have a fitted effect of over 55% in size
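Chicken DT40 Tdp1-/- cells complemented with human TDP1, screened without camptothecin (DMSO vehicle only), 400 cells/well. Compounds pin-transferred, cells incubated at 37 °C for at least 48 hr. Growth read as ATP-dependent luminescence (CellTiter-Glo, 30 min at RT).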
IL-1B inflam inh: inhibitors of inflammasome signaling (IL-1 beta secretion); hit rate 4.7% among 360,000; THP-1 LPS/ATP IL-1B secretion, AlphaLISA, 16 h; active compounds read low; activity change, % at 57.5 µM; in the data active = activity change below about -50%; inconclusive = mostly about -30% to -49%
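Secreted IL-1B measured by AlphaLISA bead assay after 16 h compound exposure of THP-1 cells; compounds (final up to 57.5 uM) added 1 h before LPS (250 ng/mL) and ATP (1.25 mM) stimulation; lower signal means less secretion.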
HT1080NT lethal: kills 2HG-producing HT-1080-NT fibrosarcoma cells. HT-1080-NT fibrosarcoma viability, CellTiter-Glo ATP luminescence, 48 h. Potency, µM (series often up to 46.1 µM), without a hit: top-dose activity, negative = less viability, most hits filed as cytotoxic. hit rate 1.6% among 360,000. AID 686970;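 also: NT is the 2HG producing partner of a matched IDH1 knockdown line; potency is read from the fitted curve at half-maximal effect; 0% = DMSO-treated cells and -100% = media-only wells without cells; nearly all actives have a fitted effect of over 55% in size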
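A 48-hour cytotoxicity screen used HT-1080-NT cells plated 2 hours before compound delivery. ATP-based CellTiter-Glo luminescence measured viability, normalized to DMSO and no-cell controls.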
HT1080 IDH1KD tx: toxicity to HT-1080 IDH1 knockdown cells (counter line) | HT-1080 IDH1 knockdown viability, ATP luminescence, 48 h | hit rate 2% among 360,000 | Potency, µM (titrated, usually from 46.1 µM), without a hit: at the highest dose activity, negative = toxicity, usual class: cytotoxic | AID 686971;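 also: potency is read from the fitted curve at half-maximal effect; 0% = DMSO wells and -100% = cell-free medium wells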
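Viability of IDH1-knockdown HT-1080 fibrosarcoma cells was assessed by CellTiter-Glo after 48 h at 37 °C with titrated compound; concentration-effect curves were classified by fit quality and response size.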
DT40 TDP1 CPT: DT40-hTDP1 cell growth loss with CPT | chicken DT40 Tdp1-/-;hTDP1 cells + 20 nM CPT, ATP luminescence, 48 h | Potency, µM (top dose mostly 46.2 µM), inactives show at the highest dose activity change, negative = growth inhibition, usual class: inhibitors | AID 686979 | hit rate 12% among 420,000; also: potency is read from the fitted curve at half-maximal effect; nearly all actives have a fitted effect of over 55% in size
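Cell growth measured by CellTiter-Glo luminescence after a minimum 48 h, 37 C compound exposure with 20 nM CPT in Tdp1-knockout DT40 cells stably expressing hTDP1, seeded 400/well; qHTS titration format.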
* marks the source's active call; other numbers are inactive results; i = inactive; ? = inconclusive; . = no result shown; ! = a repeat was not active; [ ] = another dose, or the depositor's remark. This is one part of a sample in which hits are shown more often than they occur. Unless noted, calls follow the shape of the dose curve; as a rule, active = well fitted curve in the direction sought with a large enough effect; inconclusive = small, poorly fitted or top-dose-only effect, or another doubt; inactive = no such curve, though single readings can be large; an effect the other way counts as inactive or inconclusive. Unless noted, % is scaled to controls: 0 for no effect and ±100 for the full control effect.

SMILES | ALOX12 inh | TDP1 cell noCPT | IL-1B inflam inh | HT1080NT lethal | HT1080 IDH1KD tx | DT40 TDP1 CPT
Oc1c(C(c2ccco2)N2CCN(C(c3ccccc3)c3ccccc3)CC2)sc2ncnn12 (stereo unspecified) | 31% | 21µM* | -64* | -28% | -13% | ?
CCCN1C(=O)/C(=C/c2nc3ccccc3c(=O)[nH]2)c2cc(C)ccc21 | -12% | 8.2µM* | 13 | -12% | -7% | 21µM*
CCn1nccc1C(=O)N1C[C@@H](F)C[C@H]1C(=O)N1CCCCC1 | 29% | . | . | . | . | .
COc1ccccc1NS(=O)(=O)c1cccc(NC(=O)c2nc3nc(C)cc(C)n3n2)c1 | 0% | 13µM* | -11 | -1% | -2% | 23µM*
CCOC(=O)[C@]12CCC=C1N(Cc1ccc(Cl)cc1Cl)C(=O)[C@H](CC(=O)N1CCCCC1)C2 | -18% | ? | 13 | ? | ? | ?
CCCCOc1ccc(/C=C/C(=O)N(CC)CC(=O)Nc2ccc3c(c2)OCCO3)cc1OC | -6% | -23% | ? | -3% | -18% | ?
COc1ccc(C)cc1Nc1n[n+](-c2ccccc2)c(-c2cc(OC)c(OC)cc2Br)s1 | 40µM* | 16µM* | -11 | -29% | -24% | 23µM*
O=C(NCc1ccc(OC(F)(F)F)cc1)c1cccc2c1C(=O)c1ccc(N3CCC(Cc4ccccc4)CC3)cc1S2(=O)=O | -9% | 5.2µM* | -2 | 2% | 8% | 8.2µM*
O=C(Nc1cc(S(=O)(=O)Nc2ccc(Cl)cc2)ccc1O)c1ccc(S(=O)(=O)N2CCCCCC2)cc1 | 18% | 21µM* | -1 | -29% | ? | ?
COC(=O)c1ccc(NC(=O)CSc2nc3cccnc3n2C)cc1 | 178%[57.4 µM] | 16µM* | -2 | -4% | -28% | ?
Cc1c(C(=O)NCCCN2CCOCC2)sc2nc(-c3ccc(F)cc3)cn12 | 5% | ? | -14 | ? | 4% | ?
CCc1ccccc1NC(=O)c1sc2nc(C)cc(C)c2c1N | -14% | ? | ? | -17% | -4% | 18µM*
Cc1ccccc1Oc1ccc2c(c1)[C@@H]1C[C@H]3[C@@H](C(=O)N1CC2)[C@H](C)ON3C | ? | 23µM* | 57 | 2% | -4% | 16µM*
CC(Nc1ncnc2nc[nH]c12)c1ccccc1 (stereo unspecified) | 9% | 13µM* | 10 | 4% | -4% | 16µM*
Cn1c(SCc2ccc(F)cc2Cl)nc2ccccc2c1=O | 187% | 15µM* | 45 | -3% | -12% | ?
COC(=O)c1c(C)[nH]c(C(=O)C(C)OC(=O)c2ccc(F)cc2F)c1C (stereo unspecified) | 8% | . | . | . | . | .
Cc1ccc(C(C)C)c(OCc2ccc(C(=O)N/N=C/c3ccc(C(=O)O)cc3)cc2)c1 | -1% | ? | 15 | 0% | 3% | ?
CC(C)(C)c1ccc(NC(=O)O[C@@H]2CO[C@H]3[C@@H]2OC[C@@H]3Nc2nccc(-c3ccc4c(c3)OCO4)n2)cc1 | 1% | . | . | . | . | .
CC(=O)c1sc(N/N=C\c2ccccc2O)nc1C | -5% | 0.92µM* | -74* | ? | ? | 1µM*
CCCc1nnc(NC(=O)Cc2ccc(Br)cc2)s1 | -5% | . | . | . | . | .
CCOC(=O)c1c(C)[nH]c(C(=O)COC(=O)[C@H](C)N2C(=O)C3CCCCC3C2=O)c1C (stereo partly specified) | 9% | 26µM* | 3 | -6% | -9% | ?
CCOC(=O)c1cc(C)sc1NC(=O)CSC1=NCCS1 | 1% | -25% | -61* | -12% | -3% | ?
CCOC(=O)c1ccc(N2CCN(c3ccccc3OC)CC2)c(NC(=O)Nc2ccc(CC)cc2)c1 | -56% | ? | . | . | . | ?
CCCCC1=CC2=CC(=O)C(C)(OC(=O)CC)C(=O)C2=CN1C1CCCCC1 (stereo unspecified) | ? | ? | 19 | 6% | -3% | ?
COCCO[C@H]1C(=O)N(C2CCN(C(=O)c3cnn(C)c3)CC2)[C@H]1c1ccncc1 | 25% | . | . | . | . | .
SMILES | ALOX12 inh | TDP1 cell noCPT | IL-1B inflam inh | HT1080NT lethal | HT1080 IDH1KD tx | DT40 TDP1 CPT
COc1cc2cc(CN(CCCN3CCOCC3)Cc3nnnn3Cc3ccccc3)c(=O)[nH]c2cc1OC | 30% | -5% | -1 | -1% | -13% | -2%
Cc1nc2cc(-c3cccc(F)c3)nn2c(C)c1CCC(=O)NC(C)c1ccc2c(c1)OCCO2 (stereo unspecified) | -7% | ? | -7 | -17% | 1% | 16µM*
COc1ccccc1N1CCN(C2CCN(S(=O)(=O)c3ccc(C)cc3)CC2)CC1 | -7% | ? | -6 | -19% | -9% | -29%
Cc1cc(C(=O)Nc2cc(C(F)(F)F)ccc2N2CCOCC2)no1 | 0% | -17% | 0 | -2% | -5% | -7%
O=C(COC(=O)c1c2c(nc3ccccc13)CCCC2)c1ccc(Oc2c(Cl)cccc2[N+](=O)[O-])cc1 | 12% | . | . | . | . | .
N#Cc1cccc(OCCCN2CCC(C(O)(c3ccccc3)c3ccccc3)CC2)c1 | ? | 16µM* | -57* | ? | ? | ?
CC(C)c1ccc(/C=C(\C#N)c2nc(-c3cc4ccccc4oc3=O)cs2)cc1 | 0% | 3% | . | . | . | -14%
Cc1c(C#N)c(NC(=O)CCl)n(Cc2ccccc2)c1C | -10% | 2.6µM* | -57* | ? | 1.6µM* | 2.6µM*
COc1cccc(C(=O)n2nc(-c3ccco3)nc2NCc2ccc(C(C)C)cc2)c1 | -25% | . | . | . | . | .
O=C(Cc1cccc(Cl)c1)N1CCc2nc(-c3ccccc3)nc(-c3ccc(Cl)cc3)c2C1 | -5% | . | . | . | . | .
Cc1cc(C(=O)COC(=O)c2ccccc2O)c(C)n1CC1CCCO1 (stereo unspecified) | -11% | -25% | -7 | -3%[9.24 µM] | ? | ?
COc1ccc(NC(=O)C(c2ccc(OC)cc2)N(C)C(=O)Cc2cccs2)cc1 (stereo unspecified) | -20% | -29% | ? | -2% | -3% | 23µM*!
COc1cc2ncnc(NCc3cccc(F)c3F)c2cc1OC | 5% | ? | 12 | -6% | 5% | ?
COc1ccc(C(=O)NCCn2cc(SCC(=O)Nc3nnc(C)s3)c3ccccc32)cc1 | -19% | ? | -13 | 2% | -5% | ?
Cn1cnc([N+](=O)[O-])c1S(=O)(=O)Oc1cccc2ccccc12 | -27% | 1µM* | -102* | 1.2µM* | 2.6µM* | 1.3µM*
O=Cc1ccc2ccc3cccnc3c2n1 | -6% | 3.3µM* | ? | ? | ? | 5.2µM*
CCOC(CCn1c(SCc2cccc([N+](=O)[O-])c2)nc2ccccc2c1=O)OCC | -17% | ? | -29 | ? | -28% | 16µM*
Cc1oc2c(c1C(=O)N1CCN(C3CCCC3)CC1)CN(Cc1cccc(F)c1)CC2 | 8.9µM* | . | . | . | . | .
